Source: PubChem
EBI2 antag: blocks human EBI2 receptor beta-arrestin signaling; P32249; EBI2 beta-arrestin recruitment, luminescence, 7a,25-OHC stimulated; inhibition, % at 5 µM; 360,000 tested, 0.81% active; in the data active = inhibition above about 38%;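 note: enzyme fragment complementation signal reports receptor beta-arrestin coupling in cells; 0% = agonist plus DMSO wells and 100% = wells without agonist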
SENP8 block-1: SENP8 protease inhibition; Q96LD8; purified SENP8, Z-RLRGG-aminoluciferin cleavage, luminescence; inhibition, % at 10 µM; 330,000 tested, 1.2% active; AID 2540; in the data active = inhibition above about 50%
Target sequence (Q96LD8 whole entry, looked up): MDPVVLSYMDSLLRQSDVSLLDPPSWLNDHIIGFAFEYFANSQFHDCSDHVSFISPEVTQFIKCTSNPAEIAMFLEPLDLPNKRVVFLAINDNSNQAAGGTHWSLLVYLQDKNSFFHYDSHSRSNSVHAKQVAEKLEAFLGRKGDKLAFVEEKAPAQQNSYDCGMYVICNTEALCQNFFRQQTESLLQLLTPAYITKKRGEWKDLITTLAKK
AHR activator: activators of human aryl hydrocarbon receptor | AHR-responsive luciferase reporter cells, luminescence | 320,000 tested, 2.5% active | P35869 | activation, % at 5 µM | AID 2796; in the data active = activation above about 47%;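 note: 0% = vehicle wells and 100% = reference agonist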
SENP6 block: inhibitors of human SENP6 protease. inhibition, % at 10 µM. 330,000 tested, 1.8% active. Recombinant SENP6 catalytic domain, aminoluciferin luminescence. Q9GZR1. AID 2599;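 active = inhibition above about 50% at the single tested dose, limit read from the data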;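 note: plate controls were DMSO wells with enzyme for no effect and DMSO wells lacking enzyme for full effect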
SENP7 inh: blocks the human protease SENP7; Q9BQF6; 330,000 tested, 1.5% active; recombinant SENP7, Z-RLRGG-aminoluciferin luminescence, 40 min; inhibition, % at 5 µM;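 active = inhibition above about 50% at the single test dose, limit read from the data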;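 note: plate controls were DMSO with enzyme for no effect and no enzyme buffer wells for full effect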
Target sequence (Q9BQF6 706-1050 limits assumed): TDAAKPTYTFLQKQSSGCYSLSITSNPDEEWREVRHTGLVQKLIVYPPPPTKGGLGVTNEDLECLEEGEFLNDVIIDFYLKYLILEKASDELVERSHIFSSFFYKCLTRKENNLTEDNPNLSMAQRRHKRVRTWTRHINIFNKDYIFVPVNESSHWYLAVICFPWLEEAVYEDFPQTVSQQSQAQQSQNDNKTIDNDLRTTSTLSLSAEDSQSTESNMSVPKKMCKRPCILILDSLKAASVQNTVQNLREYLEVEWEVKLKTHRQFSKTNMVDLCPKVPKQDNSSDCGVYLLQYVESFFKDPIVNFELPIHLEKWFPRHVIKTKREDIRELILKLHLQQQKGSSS
SENP8 block-2: inhibitors of human SENP8 protease; Q96LD8; recombinant SENP8, Nedd8 substrate fluorescence; inhibition, % at 20 µM; 360,000 tested, 0.64% active; AID 602440; in the data active = inhibition mostly above about 40%, no sharp cut-off; inactive = mostly below about 27%
* marks the source's active call; other numbers are inactive results. In the library only some 5% were active in any assay of this set; here they are far more common.

`COc1cc(-c2noc(C)c2C#Cc2nccn2C)cc(OC)c1OC` gave EBI2 antag -7, SENP8 block-1 0, AHR activator 66*, SENP6 block -3, SENP7 inh 2 and SENP8 block-2 7.
`CCOc1[nH]n(-c2ccccc2)c(=O)c1C=NCc1ccncc1` gave EBI2 antag 5, SENP8 block-1 -9, AHR activator 45, SENP6 block -11, SENP7 inh -4 and SENP8 block-2 8.
`Cc1nn(Cc2ccccc2)c(C)c1/C=N/NC(=O)c1cccnc1` gave EBI2 antag -7, SENP8 block-1 -4, AHR activator 71*, SENP6 block -5, SENP7 inh -4 and SENP8 block-2 6.
For Cc1ccc(-c2nc3ccccc3[nH]2)cc1NC(=O)c1ccc2c(c1)OCO2 the results were EBI2 antag 7, SENP8 block-1 -12, AHR activator 16, SENP6 block -22, SENP7 inh 19 and SENP8 block-2 4.
`Cc1ccc(NC(=O)c2ccc(Cl)c(S(=O)(=O)NCc3ccco3)c2)c(O)c1` gave EBI2 antag -4, SENP8 block-1 2, AHR activator 56*, SENP6 block -8, SENP7 inh -1 and SENP8 block-2 18.
Screening CCn1nc(NC(=O)c2ccco2)c2cc3cc(C)ccc3nc21 returned EBI2 antag -29, SENP8 block-1 -2, AHR activator 53*, SENP6 block -7, SENP7 inh 8 and SENP8 block-2 -420.
Screening C=CCOn1c(=O)c(-c2ccccc2)[n+]([O-])c2ccccc21 returned EBI2 antag -10, SENP8 block-1 5, AHR activator 1, SENP6 block 4, SENP7 inh -3 and SENP8 block-2 -64.
Screening CCOC(=O)c1c(C)[nH]c(O)c1C=Nc1ccc(C(F)(F)F)cc1 returned EBI2 antag 5, SENP8 block-1 6, AHR activator 62*, SENP6 block 8, SENP7 inh 6 and SENP8 block-2 -18.
Screening COc1cc(/C=C/C(=O)N2CCCc3ccccc32)cc(OC)c1OC returned EBI2 antag -3, SENP8 block-1 -1, AHR activator 55*, SENP6 block 1, SENP7 inh -3 and SENP8 block-2 13.
`C/C(=N\Nc1c(Cl)c(Cl)nc(C(=O)O)c1Cl)c1ccc(O)cc1` gave EBI2 antag -6, SENP8 block-1 2, AHR activator 50*, SENP6 block -3, SENP7 inh 7 and SENP8 block-2 21.
For Cc1cccn2c(CN(C)CC3Cc4ccccc4O3)c(C(=O)N3CCCCC3)nc12 (stereo unspecified) the results were EBI2 antag -8, SENP8 block-1 9, AHR activator 4, SENP6 block 3, SENP7 inh 0 and SENP8 block-2 3.
Cc1cc2nc(C3CCN(Cc4nnnn4Cc4ccccc4)CC3)[nH]c2cc1C was read as EBI2 antag 17, SENP8 block-1 -2, AHR activator 54*, SENP6 block -16, SENP7 inh -3 and SENP8 block-2 -2.
Screening Cc1ccc(S(=O)(=O)N2CCC(=O)N([C@H](COCc3ccc(C(F)(F)F)cc3)C(C)C)CC2)cc1 returned EBI2 antag 16 and SENP8 block-2 9.
Screening O=C(COc1cccnc1[N+](=O)[O-])Nc1cccc(S(=O)(=O)N2CCOCC2)c1 returned EBI2 antag -2, SENP8 block-1 -3, AHR activator -1, SENP6 block -12, SENP7 inh 6 and SENP8 block-2 0.
CCCCC[C@@H](O)c1cc2ccccc2c(=O)o1 was read as EBI2 antag 26, SENP8 block-1 -3, AHR activator 3, SENP6 block 4, SENP7 inh 3 and SENP8 block-2 11.
For NC(=NCc1ccccc1)NC(=O)c1nc(Cl)c(N)nc1N the results were EBI2 antag -7, SENP8 block-1 -4, AHR activator 69*, SENP6 block 9, SENP7 inh 0 and SENP8 block-2 -405.
Screening CCC1CCCCN1C(=O)CCS(=O)(=O)c1ccc2c(c1)CCN2C(C)=O (stereo unspecified) returned EBI2 antag -1, SENP8 block-1 -5, AHR activator 2, SENP6 block -7, SENP7 inh 6 and SENP8 block-2 16.
Screening Oc1c(C(Nc2ccccn2)c2cccnc2)cc(Cl)c2cccnc12 (stereo unspecified) returned EBI2 antag 50*, SENP8 block-1 1, AHR activator 2, SENP6 block -6, SENP7 inh 1 and SENP8 block-2 11.
Cc1ccsc1/C=N/NC(=O)CNC(=O)c1ccc(S(=O)(=O)N(C)C)cc1 was read as EBI2 antag 8, SENP8 block-1 -2, AHR activator 0, SENP6 block 1, SENP7 inh -1 and SENP8 block-2 19.
COC(=O)c1cc2c(n1S(=O)(=O)c1ccc(C)cc1)C(=O)C(=O)c1[nH]cc(C(=O)OCc3ccccc3)c1-2 was read as EBI2 antag -25 and SENP8 block-2 108*.
For O=C(NCCO)c1nc(NCCO)c2ccccc2n1 the results were EBI2 antag -12, SENP8 block-1 -2, AHR activator 2, SENP6 block -5, SENP7 inh -5 and SENP8 block-2 -1.
For CN(C)CC(CCC(CN(C)C)C(=O)c1ccccc1)C(=O)c1ccccc1 (stereo unspecified) the results were EBI2 antag 47* and SENP8 block-2 38.
CCCn1nnc(NC(=S)NC(=O)c2ccccc2OC)n1 was read as EBI2 antag -12, SENP8 block-1 -1, AHR activator 57*, SENP6 block -17, SENP7 inh 4 and SENP8 block-2 16.
`NS(=O)(=O)c1ccc(NC(=O)COC(=O)c2cnc(Cl)c(Cl)c2)cc1` gave EBI2 antag -8, SENP8 block-1 -5, AHR activator 2, SENP6 block 12, SENP7 inh 0 and SENP8 block-2 19.
For COc1ccc(C(=O)NC2CCCc3c2cnn3-c2cc(F)cc(F)c2)c(OC)c1OC (stereo unspecified) the results were EBI2 antag -14, SENP8 block-1 4, AHR activator 2, SENP6 block -22, SENP7 inh 5 and SENP8 block-2 1.
Screening O=C1c2ccccc2C(=O)c2c1oc(C(F)(F)F)c2C(=O)c1ccccc1 returned EBI2 antag 20, SENP8 block-1 59*, AHR activator 11, SENP6 block 77*, SENP7 inh 50 and SENP8 block-2 73*.
Nc1cc2nc3ccccc3oc-2cc1=O was read as EBI2 antag -14, SENP8 block-1 18, AHR activator 18, SENP6 block 37, SENP7 inh 13 and SENP8 block-2 44*.
For CCc1[nH]nc(C(=O)N2CCCC(Nc3cccc(F)c3)C2)c1C (stereo unspecified) the results were EBI2 antag -8, SENP8 block-1 -10, AHR activator 7, SENP6 block -6, SENP7 inh -8 and SENP8 block-2 11.
Screening COc1cc(/C=N/NC(=O)Cc2cccs2)c([N+](=O)[O-])cc1OC returned EBI2 antag 4, SENP8 block-1 2, AHR activator 49*, SENP6 block 5, SENP7 inh -1 and SENP8 block-2 -26.
`Cc1[nH]n(-c2ccccc2)c(=O)c1C(c1ccc(O)c([N+](=O)[O-])c1)c1c(C)[nH]n(-c2ccccc2)c1=O` gave EBI2 antag 11, SENP8 block-1 15, AHR activator 18, SENP6 block 51*, SENP7 inh 40 and SENP8 block-2 80*.
